The source made the active and inactive calls. Rule for the calls: active = hit-call score of the fitted dose curve at least 0.9, where 1 is the maximum; inactive = score below 0.9.
Assay: APR_HepG2_StressKinase_72hr: Apredica 72-hour HepG2 Assay for Stress Kinase (AID 2282921)
Settings: HepG2 stress kinase (phospho-c-Jun) imaging, actives raise or lower the signal
Description: APR_HepG2_72hr is a cell-based, multiplexed-readout assay that uses HepG2, a human liver cell line, with measurements taken at 72 hours after chemical dosing in a 384-well plate.APR_HepG2_StressKinase_72hr is one of 10 assay component(s) measured or calculated from the APR_HepG2_72hr assay. It is designed to make measurements of enzyme activity, a form of enzyme reporter, as detected with fluorescence intensity signals by HCS Fluorescent Imaging technology.Data from the assay component APR_HepG2_StressKinase_72hr was analyzed into 1 assay endpoint. This assay endpoint, APR_HepG2_StressKinase_72hr, was analyzed with bidirectional fitting relative to DMSO as the negative control and baseline of activity. Using a type of enzyme reporter, measures of protein for gain or loss-of-signal activity can be used to understand the signaling at the pathway-level as they relate to the gene . Furthermore, this assay endpoint can be referred to as a primary readout, because this assay has produced multiple assay endpoints where this one serves a signaling function. To generalize the intended target to other relatable targets, this assay endpoint is annotated to the cell cycle intended target family, where the subfamily is stress response.
Cells were treated with dimethyl sulfoxide (DMSO) as a solvent control at a final concentration of 0.5% v/v or with compounds in DMSO with a resulting final DMSO concentration of 0.5% v/v. Compound treatment was done at concentrations of 0.39, 0.78, 1.56, 3.12, 6.24, 12.5, 25, 50, 100, and 200 uM in duplicate on each plate. Cells were treated with compounds for 1, 24, or 72 hr. Carbonyl […] m-chloro-phenylhydrazone (CCCP) and taxol were used as positive controls for mitochondrial function and cytoskeletal stability, respectively; DMSO served as the negative control for this experiment. Cells were fixed by the direct addition of 50 uL formaldehyde in Hank's Balanced Salt Solution (HBSS) to a final concentration of 3.7%. After incubation in the fixation medium for 30 min at room temperature (293-298 K), cells were rinsed twice with HBSS and treated with cell permeabilization buffer (16 uL of 0.5% Triton X-100) for 10 min at room temperature (293-298 K) before labeling. For mitochondrial membrane potential and mitochondrial measurements, pre-fixed cells were incubated with 50 uL of MitoTracker Red CMXRos (Invitrogen) at a concentration of 250 nM for 30 min before fixation. In the remaining cases, post-fixed cells were labeled by incubation with a multiplexed mixture of primary antibodies in HBSS for 60 min at room temperature (293-298 K) to detect immunoreactivity of c-Jun (1:500), phospho-histone H3 (1:100), phospho-histone H2A.x (1:200), p53 (1:400), alpha-tubulin (1:200) and Hoechst 33342 (2 ug/mL). Cells were labeled for multiplexed imaging on two separate plates: a) Hoechst 33342, MitoTracker Red, phospho-histone H3, and alpha-tubulin, and b) Hoechst 33342, phospho-histone H2A.x, and c-Jun. A final rinse with HBSS (50 uL) was performed before analysis. The primary and secondary antibodies for the proteins were phospho-histone H3 (rabbit anti-phospho-histone H3 and FITC-donkey anti-rabbit IgG), phospho-histone H2A.x (mouse anti-phospho-histone H2A.x and FITC-donkey anti-mouse IgG), c-Jun (rabbit anti-phospho-c-Jun and Cy3-donkey anti-rabbit IgG), p53 (sheep anti-p53 and Cy5-donkey anti-sheep IgG), alpha-tubulin (mouse anti-alpha-tubulin and Cy5-donkey anti-mouse IgG). These antibodies are available as the CellCiphr HepG2 assay kit (Millipore).Digital images of each well were captured using a Cellomics ArrayScan VTI (Thermo Scientific Cellomics) (0.8 NA objective, 0.63x optical coupler, and XF-93 filter set) at 20x magnification. The images were acquired using the autofocus feature of the ArrayScan instrument, which entails the following steps. First, the camera focuses on channel 1 (Hoechst 33342), where nuclei are identified. Second, a Z offset of 1 um is used for capturing mitochondria (MitoTracker Red). […]

Row | Compound | outcome | AC50
1 | OCC(CO)(CBr)CBr | inactive | –
2 | CN(C)CCOC(c1ccccc1)c1ccccc1 | inactive | –
3 | Cc1[nH]nc2c1N=C(c1ccccc1Cl)c1cc([N+](=O)[O-])ccc1N2 | – | 11.7 µM (active)
4 | N=C(N)c1ccc(OCCCCCOc2ccc(C(=N)N)cc2)cc1 | inactive | –
5 | O=C(CCCN1CCC(O)(c2ccc(Cl)cc2)CC1)c1ccc(F)cc1 | – | 42.5 µM (active)
6 | CCCCCCCCCCCCCCC | inactive | –
7 | CS(=O)(=O)c1ccc([C@@H](CC2CCCC2)C(=O)Nc2cnccn2)cc1Cl | inactive | –
8 | CCCCc1oc2ccccc2c1C(=O)c1cc(I)c(OCCN(CC)CC)c(I)c1 | inactive | –
9 | CN(Cc1cnc2nc(N)nc(N)c2n1)c1ccc(C(=O)N[C@@H](CCC(=O)O)C(=O)O)cc1 | inactive | –
10 | O=C(c1ccccc1)c1ccccc1 | inactive | –
11 | CCCCCCCCCCCCOS(=O)(=O)O | inactive | –
12 | CCCCC(CC)C(=O)O (centres undefined) | inactive | –
13 | CCCCC=O | inactive | –
14 | CC(=O)Nc1ccc(O)cc1 | inactive | –
